PubChem BioAssay AID1159580 (chemical genetic matrix, 2015)
“And” between values parts separate entries of the source, which are not always exact repeats. Equal entries are not always repeated. Out of some 5,500 compounds screened, about 2,000 (36%) were called active. Roughly 18% stayed inconclusive and do not appear here. Cut-off read from the data, not from the text of the source: active = normalized growth mostly below about 0.91 (no sharp cut-off); inconclusive = no clear call, values can overlap the other calls; inactive = mostly above about 0.92. The list shows a part of the results.

Assay: chemical genetic growth profiling, strain panel (AID 1159580);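 note: tested at 20 µM; growth read once vehicle control cultures reached saturation at 30 °C; 1 = growth at the plate median or of vehicle wells; lower values mean less growth of the strain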
Conditions: S. cerevisiae deletion strains, growth OD

Measured: normalized growth

O=c1[nH]c(=O)n(C2C[C@H](O)[C@@H](CO)O2)cc1C(F)(F)F (stereo partly specified)
inactive: locus YAL013W, strain DEP1, stronger effect = lower value 0.992 | locus YAL021C, strain ccr4, stronger effect = lower value 0.999 | locus YAL026C, strain drs2, stronger effect = lower value 0.973 | locus YAL030W, strain snc1, stronger effect = lower value 0.979 | locus YBL061C, strain skt5, stronger effect = lower value 0.974 | locus YBR009C, strain hhf1, stronger effect = lower value 0.981 | locus YBR021W, strain FUR4, stronger effect = lower value 0.968 | locus YBR023C, strain chs3, stronger effect = lower value 0.983 | locus YBR171W, strain sec66, stronger effect = lower value 0.965 | locus YBR229C, strain ROT2, stronger effect = lower value 0.986 | locus YBR231C, strain swc5, stronger effect = lower value 0.976 | locus YBR279W, strain paf1, stronger effect = lower value 0.98 | locus YCL011C, strain gbp2, stronger effect = lower value 0.954 | locus YCL016C, strain dcc1, stronger effect = lower value 0.972 | locus YCL029C, strain bik1, stronger effect = lower value 0.971 | locus YCL069W, strain vba3, stronger effect = lower value 0.994 | locus YCR088W, strain abp1, stronger effect = lower value 0.973 | locus YDL005C, strain med2, stronger effect = lower value 0.964 | locus YDL035C, strain GPR1, stronger effect = lower value 0.986 | locus YDL040C, strain nat1, stronger effect = lower value 0.976 | locus YDL074C, strain BRE1, stronger effect = lower value 0.97 | locus YDL101C, strain DUN1, stronger effect = lower value 0.987 | locus YDL134C, strain PPH21, stronger effect = lower value 1 | locus YDL185W, strain tfp1, stronger effect = lower value 0.962 | locus YDL192W, strain arf1, stronger effect = lower value 0.981 | locus YDR001C, strain nth1, stronger effect = lower value 0.947 | locus YDR069C, strain doa4, stronger effect = lower value 0.95 | locus YDR101C, strain arx1, stronger effect = lower value 0.981 | locus YDR137W, strain rgp1, stronger effect = lower value 0.901 | locus YDR150W, strain NUM1, stronger effect = lower value 0.996 | locus YDR159W, strain sac3, stronger effect = lower value 0.947 | locus YDR162C, strain NBP2, stronger effect = lower value 0.984 | locus YDR195W, strain ref2 0.922 | locus YDR297W, strain sur2, stronger effect = lower value 0.969 | locus YDR318W, strain mcm21, stronger effect = lower value 0.987 | locus YDR334W, strain swr1, stronger effect = lower value 0.964 | locus YDR335W, strain msn5, stronger effect = lower value 0.96 | locus YDR388W, stronger effect = lower value 0.975 | locus YDR392W, strain spt3, stronger effect = lower value 1 | locus YDR502C, strain sam2, stronger effect = lower value 0.979 | locus YEL003W, strain gim4, stronger effect = lower value 0.979 | locus YEL037C, strain rad23, stronger effect = lower value 0.984 | locus YEL061C, strain CIN8 (second series), stronger effect = lower value 0.952 | locus YEL061C, strain CIN8, stronger effect = lower value 0.995 | locus YER015W, strain faa2, stronger effect = lower value 0.972 | locus YER016W, strain bim1, stronger effect = lower value 0.978 | locus YER110C, stronger effect = lower value 0.966 | locus YER111C, strain swi4, stronger effect = lower value 0.976 | locus YER155C, strain BEM2 (second series), stronger effect = lower value 0.957 | locus YER155C, strain BEM2, stronger effect = lower value 0.984 | locus YER167W, strain BCK2, stronger effect = lower value 0.945 | locus YFR010W, strain ubp6, stronger effect = lower value 0.953 | locus YGL078C, strain dbp3, stronger effect = lower value 0.966 | locus YGL086W, strain mad1, stronger effect = lower value 0.979 | locus YGL167C, strain pmr1, stronger effect = lower value 0.968 | locus YGL173C, strain kem1, stronger effect = lower value 0.98 | locus YGL227W, strain vid30, stronger effect = lower value 0.946 | locus YGL240W, strain doc1, stronger effect = lower value 1 | locus YGL248W, strain PDE1, stronger effect = lower value 0.978 | locus YGL253W, strain hxk2, stronger effect = lower value 0.972 | locus YGR078C, strain PAC10, stronger effect = lower value 0.997 | locus YGR135W, strain pre9, stronger effect = lower value 0.969 | locus YGR229C, strain SMI1, stronger effect = lower value 0.963 | locus YGR252W, strain gcn5, stronger effect = lower value 0.971 | locus YHR013C, strain ard1, stronger effect = lower value 0.923 | locus YHR027C, strain rpn1, stronger effect = lower value 0.958 | locus YHR030C, strain SLT2, stronger effect = lower value 0.985 and 1.02 | locus YHR079C, strain IRE1 (second series), stronger effect = lower value 0.974 | locus YHR079C, strain IRE1, stronger effect = lower value 1.03 | locus YHR094C, strain hxt1, stronger effect = lower value 0.983 | locus YHR129C, strain ARP1, stronger effect = lower value 0.987 | locus YHR142W, strain chs7, stronger effect = lower value 0.922 | locus YHR200W, strain rpn10, stronger effect = lower value 0.985 | locus YIL066C, strain RNR3, stronger effect = lower value 0.986 | locus YIL073C, strain SPO22, stronger effect = lower value 0.967 | locus YIL125W, strain kgd1, stronger effect = lower value 0.968 | locus YIR030C, strain dcg1, stronger effect = lower value 0.969 | locus YJL092W, strain hpr5, stronger effect = lower value 0.962 | locus YJL095W, strain BCK1 (second series), stronger effect = lower value 0.962 | locus YJL095W, strain BCK1, stronger effect = lower value 0.969 and 1.01 | locus YJL115W, strain asf1, stronger effect = lower value 0.928 | locus YJL129C, strain trk1, stronger effect = lower value 0.916 | locus YJL134W, strain LCB3, stronger effect = lower value 0.987 | locus YJL154C, strain vps35, stronger effect = lower value 0.975 | locus YJL164C, strain tpk1, stronger effect = lower value 0.968 | locus YJL166W, strain qcr8, stronger effect = lower value 0.953 | locus YJL168C, strain set2, stronger effect = lower value 0.987 | locus YJL187C, strain SWE1 (second series), stronger effect = lower value 0.982 | locus YJR043C, strain POL32, stronger effect = lower value 0.973 | locus YJR066W, strain TOR1, stronger effect = lower value 0.963 | locus YJR075W, strain HOC1, stronger effect = lower value 0.991
